# Measurements taken from PubChem BioAssay (Tox21).
# Inconclusive results are not listed. Where a call stands in place of a potency, no number is given. The source made the active and inactive calls. The call rests on the fitted dose curve; in most records, active means well fitted activation curve with a large enough effect in the repeat runs; inconclusive means weak or mixed curves; inactive means flat fitted curve, though single readings scatter.
# Assay: A CellTox Green Cytotoxicity Assay to monitor cytotoxicity in HepG2 cells - 32 hour (AID 1224883); further: nearly all actives have a fitted effect of over 50% in size
# Details: CellTox Green fluorescence; series mostly up to 76.8 µM
# Description: National Center for Advancing Translational Sciences [NCATS]
# NIH Chemical Genomics Center [NCGC]
# U.S. Environmental Protection Agency [EPA]
# National Institutes of Environmental Health Sciences [NIEHS]
# National Toxicology Program [NTP]
# Cell-based models are critical for drug discovery. Determining the natural cytotoxic effects resulting from test compounds is an essential research activity. A CellTox Green Cytotoxicity Assay to monitor cytotoxicity in real time of continues cell culture during 40 hours of the compound treatment was used to screen Tox21 10K library compounds in HepG2 cells. CellTox Green Cytotoxicity Assay is a nonlytic, homogeneous, biofluorescent method to measure cytotoxicity in cell culture after experimental manipulation. The assay system uses a proprietary asymmetric cyanine dye that is excluded from viable cells but preferentially stains the dead cell's DNA. […] Viable cells produce no appreciable increases in fluorescence. Therefore, the fluorescence signal produced by the binding interaction with dead cell DNA is proportional to cytotoxicity.
# The mixture of HepG2 cell suspension and reagents were dispensed at 600cells/6 ul/well in 1536-well tissue culture treated black solid bottom plates using a Multidrop dispenser. After the assay plates were incubated at a 37 C/5% CO2 incubator for 5 hours, 23 nL of compounds dissolved in DMSO, positive and negative controls was transferred to the assay plate by a pintool work station. The plates were incubated at 37 C for 40 hours. The fluorescence intensity were measured at 0h, 8h, 16h, 24h, 32h and 40h time points using ViewLux plate reader during compound treatment.
# Potency means the concentration at half of the fitted maximal effect.
SMILES,Potency,cytotoxicity increase
CCC(=O)OC/C=C/c1ccccc1,inactive,
CCCCC(CC)C(=O)OCCOCCOCCOCCOC(=O)C(CC)CCCC (stereo not given),inactive,
CCCCC(=O)O[C@]1(C(=O)CO)[C@@H](C)C[C@H]2[C@@H]3CCC4=CC(=O)C=C[C@]4(C)[C@@]3(F)[C@@H](O)C[C@@]21C,inactive,
Cc1c(C(=O)NN2CCCCC2)nn(-c2ccc(Cl)cc2Cl)c1-c1ccc(Cl)cc1,inactive,
O=S1OCCO1,inactive,
CC(C)(CCl)c1ccccc1,inactive,
CCOC(=O)[C@@H](C)Oc1ccc(Oc2nc3ccc(Cl)cc3o2)cc1,inactive,
NCC1CCCC(CN)C1 (stereo not given),inactive,
Brc1cc(-c2ccc(Br)c(Br)c2Br)cc(Br)c1Br,inactive,
CC(C)(C)CC(C)(C)c1ccc(OCCO)cc1,inactive,
O=C(CCCCCCCCC#CI)Oc1ccccc1,inactive,
CC(=O)OCC(=O)[C@H]1CC[C@H]2[C@@H]3CCC4=CC(=O)CC[C@]4(C)[C@H]3CC[C@]12C,inactive,
CCCCCCCC/C=C\CCCCCCCC(=O)OC,inactive,
CN(C(=O)C(Cl)Cl)c1ccc(OC(=O)c2ccco2)cc1,inactive,
CC(C)c1nnc2ccc(-c3ocnc3-c3cc(F)ccc3F)cn12,inactive,
CCOC(=N)CC(=O)OCC,inactive,
COc1cc2ncnc(Nc3ccc(F)c(Cl)c3)c2cc1OCCCN1CCOCC1,23.9 µM (active),
CCOc1cc(N)c(Cl)cc1C(=O)NCC1CN(Cc2ccc(F)cc2)CCO1 (stereo not given),inactive,
CCCOCCOCCO,inactive,
CC1=CC(=O)CC(C)(C)C1(O)/C=C/C(C)=C\C(=O)O (stereo not given),inactive,

SMILES,Potency,cytotoxicity increase
CC1C2CC(CC2C2CCCC(O)C2)C1(C)C (stereo not given),43.6 µM (active),
Cn1c(=O)c2c(ncn2CC(=O)O)n(C)c1=O,inactive,
COCC(O)CO (stereo not given),inactive,
CCC(C)=O,inactive,
CCOC(=O)c1ccccc1C,inactive,
Nc1ccc(Cl)cc1[N+](=O)[O-],inactive,
CCC(C(=O)OCCN(CC)CC)c1ccccc1 (stereo not given),inactive,
CC(N)CN (stereo not given),inactive,
OC/C(Br)=C(\Br)CO,inactive,
CCCCC(CC)COC(=O)COc1ccc(Cl)cc1C (stereo not given),inactive,
c1cnc2c(n1)CCCC2,43.6 µM (active),
N#C/C(=C1/SC[C@@H](c2ccc(Cl)cc2Cl)S1)n1ccnc1,inactive,
O=[N+]([O-])c1cccc(S(=O)(=O)NCCNS(=O)(=O)c2cccc([N+](=O)[O-])c2)c1,inactive,
C=CCOC(=O)/C=C\C(=O)OCC=C,inactive,
COc1ccc(CCC(=O)c2c(O)cc(O[C@@H]3O[C@H](CO)[C@@H](O)[C@H](O)[C@H]3O[C@@H]3O[C@@H](C)[C@H](O)[C@@H](O)[C@H]3O)cc2O)cc1O,inactive,
[O]=[Bi],,-9.49% [at 6.97 µM] (inactive)
Cc1ccc(S(=O)(=O)NC2CCCCC2)cc1,inactive,
O=C(O)Cc1ccc(-c2ccccc2)cc1,inactive,
Oc1cc(O)c(Cl)cc1Cl,inactive,
NC(=O)N(O)[C@@H]1C=C[C@H](Oc2cccc(Oc3ccc(F)cc3)c2)C1,38.9 µM (active),
